# From PubChem BioAssay AID652104 (National Center for Advancing Translational Sciences (NCATS), 2013)
# The whole screen tested about 410,000 compounds, of which about 7,200 (1.8%) were called active. Roughly 7% stayed inconclusive and do not appear here. Shown is part of a subset that was picked to be rich in actives. Entries that show only a call come without a potency. Values without a mark were called inactive. Calls follow the shape of the dose curve; as a rule, active = well fitted activation curve with a large enough effect; inconclusive = small, poorly fitted or top-dose-only effect, or another doubt; inactive = no such curve, though single readings can be large or run the other way.
# Assay: qHTS of TDP-43 Inhibitors; also: nearly all actives have a fitted effect of over 50% in size
# Settings: TDP-43 expressing yeast growth rescue, BacTiter-Glo, 24 h; series mostly up to 46.1 µM
# Summary of the method: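 Cell-based yeast growth screen: TDP-43 expression induced in galactose, inoculum OD600=0.02 after raffinose pregrowth to mid-log. Read-out BacTiter-Glo luminescence at 24 hr, 30 deg C; inhibition of toxicity seen as signal increase.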
# Potency is read from the fitted curve at half-maximal effect.
SMILES,Potency,growth rescue (activation)
Cc1ccc(Cn2c(=O)n(CCCC(=O)NCc3ccccc3Cl)c(=O)c3ccccc32)cc1,inactive,
COc1cc(C(O)c2nc(-c3cnn(C)c3)cs2)ccc1F (configuration not stated),inactive,
Cc1cc(C)cc(Nc2ncnc3onc(-c4ccc(F)cc4)c23)c1,inactive,
CC(C)Cc1ccc(-c2cc3nc(NCc4cccc(Cl)c4)ccn3n2)cc1,inactive,
Cc1ccc(C(=O)O/N=C(\N)c2ccccn2)cc1Cl,7.08 µM (active),
CCn1c2ccccc2c2cc(CN3CCN(Cc4cccc(Cl)c4)CC3)ccc21,inactive,
CC(=O)Nc1cccc(-c2ccnc3c2CC(C)(C(=O)NCc2ccccc2)O3)c1 (configuration not stated),inactive,
COc1cc(NC(=O)Cn2nc(-c3ccc(C)c(C)c3)ccc2=O)cc(OC)c1,inactive,
CC(C)(C)N(Cc1ccccc1)C(=O)c1ccncc1,inactive,
O=[N+]([O-])c1cc(-c2nc(-c3ccccc3)no2)ccc1NCc1ccco1,inactive,
O=C(Nc1ccccc1N1CCCC1)c1ccc(F)c(S(=O)(=O)N2CCOCC2)c1,inactive,
COc1ccc(Nc2nc(NCc3ccco3)nc(N/N=C/c3ccccc3Cl)n2)cc1,17.8 µM (active),
CC(C)(C)c1ccc(C(=O)Nc2ccc3c(c2)CCCN3C(=O)c2cccs2)cc1,,18.3% [at 9.22 µM]
CCC1=Nc2cc(C(=O)NCCCOC(C)C)ccc2Sc2ccc(C)cc21,inactive,
CN1c2ccc(C=O)c3c(C=O)ccc(c23)N(C)C1(C)C,inactive,
CCOC(=O)c1ccc(NC(=O)CCS(=O)(=O)c2ccc3c(c2)oc(=O)n3C)cc1,inactive,
COc1ccc(CC(=O)NCCc2sc3nc(-c4ccc(OC)cc4)nn3c2C)cc1,inactive,
O=[N+]([O-])c1ccc(CN2CC(N3CCC(c4ccccc4)CC3)CS2(=O)=O)cc1 (configuration not stated),25.1 µM (active),
COc1ccc2c(c1)c1ncn(Cc3ccccn3)c(=O)c1n2C,inactive,
Cc1cccc(C)c1NC(=O)C(Cl)C(=O)c1ccccc1 (configuration not stated),3.98 µM (active),
CN(C)NC(=O)c1csnc1-c1c(Cl)cccc1Cl,inactive,
O=C(CCn1ccc2cc(S(=O)(=O)N3CCCC3)ccc21)NCc1cccc(Cl)c1,inactive,
COc1ccc(C2CC(=O)C=C(NCC3CCCO3)C2)cc1 (configuration not stated),inactive,
CCS(=O)(=O)c1ncc(N(Cc2ccc(F)cc2)Cc2ccco2)c(C(=O)Nc2cc(C)ccc2C)n1,inactive,
COc1ccc(CCNc2nc3c(-c4cccc(F)c4)nnn3c3ccccc23)cc1OC,inactive,

SMILES,Potency,growth rescue (activation)
CCOC(=O)c1ccc(NC(=O)Cn2c(=O)cc(C)c3c(C)nn(-c4cccc(F)c4)c32)cc1,inactive,
CCOc1cc(C(=O)Nc2nnc3n2CCS3)cc(OCC)c1OCC,inactive,
O=C(NCc1ccc2c(c1)CCN2C(=O)c1ccccc1)Nc1cc(F)ccc1F,inactive,
CCOc1ccc(NC(=O)CN(Cc2ccccc2)S(=O)(=O)c2ccc(Cl)cc2)cc1,inactive,
CC(NC(=O)c1cc(Sc2ccc(F)cc2F)nc2ccccc12)c1ccccc1 (configuration not stated),inactive,
O=C(Nc1cccc(C(=O)O)c1)/C(=C\c1ccccc1)NC(=O)c1ccc(Br)o1,inactive,
Cc1coc(C)c1C(=O)CC1(O)C(=O)N(C)c2ccc(Cl)cc21 (configuration not stated),inactive,
Cc1ccc2oc(=O)c3cnn(CC(=O)N4CCN(c5cccc(Cl)c5)CC4)c3c2c1,inactive,
CC(C)c1ccc(NS(=O)(=O)c2ccc3[nH]cc(C(=O)NC4CCCC4)c(=O)c3c2)cc1,inactive,
Cc1cc([N+](=O)[O-])c(NC2CCCCC2)c([N+](=O)[O-])c1,35.5 µM (active),
O=C1c2ccccc2S(=O)(=O)N1CC(O)Cn1c2ccccc2c2ccccc21 (configuration not stated),11.2 µM (active),
COc1cccc(NC(=O)CN(C)C(=O)c2cc(Cl)nc3ccccc23)c1,inactive,
CC1CCCCN1Cc1c(O)ccc2c(=O)c(-c3cccc(Cl)c3)c(C(F)(F)F)oc12 (configuration not stated),inactive,
CCOC(=O)c1ccc(NC(=O)CCS(=O)(=O)c2ccc(C)cc2)cc1,inactive,
Cc1ccc(-n2c(=O)c3cccnc3n2CC(=O)NCc2ccc(F)cc2)cc1C,12.6 µM (active),
Cc1nc2ccc(S(=O)(=O)NC(C(=O)NCc3ccccc3Cl)C(C)C)cc2s1 (configuration not stated),inactive,
O=C(COc1ccc(Cl)cc1)Nc1ccc(-c2nc3cc(Cl)ccc3o2)c(O)c1,inactive,
CN(C)C(CNC(=O)CCCOc1ccccc1)c1ccco1 (configuration not stated),inactive,
CCOC(=O)c1cnc(SCC(=O)Nc2cccc(OC)c2)nc1N,inactive,
CCOc1ccccc1CNC(=O)c1ccc2c(c1)nc1n2CCC(C)C1 (configuration not stated),inactive,
O=C(CCn1c(=O)c2sccc2n(Cc2ccc(F)cc2)c1=O)NCc1ccc2c(c1)OCO2,inactive,
Cc1cccc(NC(=O)c2nc(S(=O)(=O)Cc3ccccc3)ncc2Cl)c1,7.08 µM (active),
COc1ccc(C=C2CCC3C(CCCC34OCCO4)C2=O)cc1 (configuration not stated),inactive,
O=C(Nc1ccc(Br)cc1)c1cc2nc(-c3ccccc3)cc(-c3ccccc3)n2n1,inactive,
CN(C(=O)CSc1nnc(NC(=O)Nc2ccccc2)s1)c1ccccc1,inactive,

SMILES,Potency,growth rescue (activation)
Cn1nnnc1SCCCNCc1ccc(Cl)cc1,,7.89% [at 9.22 µM]
O=C(c1ccc(CN2CCOCC2)cc1)N1CCN(c2ccccc2F)CC1,inactive,
Cc1ccc(NC(=O)CN2C(=O)CC(C)Sc3ccccc32)c(C)c1 (configuration not stated),17.8 µM (active),
Cc1c(NC(=S)NC(=O)CCc2ccccc2)c(=O)n(-c2ccccc2)n1C,inactive,
Cc1cccc(OCCSc2nc3ccc(NC(=O)COc4ccccc4C)cc3s2)c1,inactive,
Cc1cccc(N2CCN(C(=O)c3oc(=O)c4ccccc4c3-c3ccccc3)CC2)c1C,inactive,
O=[N+]([O-])c1ccc2oc(-c3cccc(O)c3)nc2c1,7.94 µM (active),
Cc1ccc(C)n1-c1nnc(N2CCC(C(=O)NCc3ccccc3Cl)CC2)s1,inactive,
O=C(NCCc1ccccc1)c1ccc2c(c1)N(Cc1ccccc1)C(=O)c1ccccc1S2(=O)=O,inactive,
CCOc1ccc(C2CC(=O)c3c([nH]c(C(=O)OCc4ccccc4)c3C)C2)cc1 (configuration not stated),inactive,
COc1ccc(Nc2ncc(C(=O)N3CCN(c4ccccc4OC)CC3)c3ccccc23)cc1,inactive,
CC(C)(C)OC(=O)N1CCC(c2c(C(=O)N3CCN(c4cccc(Cl)c4)CC3)cnn2-c2cccc(Cl)c2)CC1,inactive,
CN(c1ccccc1)S(=O)(=O)c1cc(C(=O)Nc2nc3ccccc3[nH]2)ccc1Cl,15.8 µM (active),
COc1ccccc1CNC(=O)c1cc(-c2cc(Cl)ccc2C)n[nH]1,inactive,
N/C(Cc1ccc([N+](=O)[O-])cc1)=N\OC(=O)COc1ccc2ccccc2c1,inactive,
O=C(N/N=C/c1cccc(OCc2ccccc2)c1)c1ccc(Br)o1,11.2 µM (active),
COc1ccc(N(CC(=O)NC(C)(C)C)C(=O)c2ccco2)cc1,inactive,
CC(=O)Nc1ccc(NC(=O)CSc2nnnn2-c2ccccc2F)cc1,inactive,
CC(NC(=S)Nc1ccccc1)C(c1cccs1)N1CCOCC1 (configuration not stated),inactive,
CCN(CC)c1ccc(NC(=O)CN2C(=O)c3cccnc3Oc3ccc(Cl)cc32)c(C)c1,inactive,
O=C(CSc1oc(-c2ccccc2)nc1S(=O)(=O)c1ccc(Br)cc1)NC1CCCCC1,inactive,
Cc1ccn2c(Nc3ccc4c(c3)OCCO4)c(-c3ccc(C)s3)nc2c1,inactive,
CCOc1ccc(NC(=O)CSc2nncn2C)cc1,inactive,
CC(/C=C/c1ccco1)=N/NC(=O)C1COc2ccccc2O1 (configuration not stated),inactive,
CCOc1ccc(C(=O)NC2CCN(CC(=O)NCc3cccs3)CC2)cc1,inactive,

SMILES,Potency,growth rescue (activation)
O=S1(=O)CCOC[C@H](Cc2ccccc2)N1Cc1ccccc1Br,inactive,
C=Cc1ccc(C(=O)N2CCCC(CCC(=O)N3CCN(c4ccccn4)CC3)C2)cc1 (configuration not stated),3.55 µM (active),
CCCCC(=O)OC1=CN(Cc2ccccc2)S(=O)(=O)c2ccccc21,inactive,
CCC(C)[C@H]1COCCS(=O)(=O)N1Cc1ccc(C)cc1 (some centres not stated),inactive,
Cc1ccc(Nc2nc(-c3ccc(O)cc3O)cs2)nc1,20 µM (active),
COc1ccc(-c2ccc(CCC(=O)O)n2-c2ccc(O)cc2)cc1,,-16.9% [at 9.22 µM]
O=C(Cc1ccccc1)NCC1OCCc2ccccc21 (configuration not stated),inactive,
Cc1[nH]c2ccccc2c1-c1ccc(Cl)nn1,,-8.17% [at 9.22 µM]
Cc1nc(-c2ccc(F)cc2)c(CC(=O)Nc2cc(S(=O)(=O)N3CCCCC3)ccc2C)s1,inactive,
COC(=O)c1cnc(N2CCN(c3ccccc3OC)CC2)c2ccccc12,inactive,
COc1ccccc1-c1cc2nc(C)c(CCC(=O)O)c(C)n2n1,inactive,
O=C(c1ccc(C(F)(F)F)cc1)N1CCC(c2nc(-c3ccc(S(=O)(=O)N4CCCC4)cc3)no2)CC1,inactive,
O=C(Nc1ccc2nc(SCCOc3ccccc3)sc2c1)c1ccco1,inactive,
CNC(=O)c1ccsc1NC(=O)c1ccc(S(=O)(=O)N2CCc3ccccc32)cc1,inactive,
Cc1cc(-c2cccs2)nc(-n2cccc2)n1,12.6 µM (active),
CCN(CCCNC(=O)CSc1cc(=O)n(C)c2cc(Cl)ccc12)c1cccc(C)c1,inactive,
O=C1[C@@H]2C(c3cccnc3)=NO[C@@H]2C(=O)N1c1ccc(Cl)cc1Cl,35.5 µM (active),
CCOc1ccc(N(Cc2ccccc2)C(=O)c2nc(SCC)ncc2Cl)cc1,inactive,
CC(C)c1ccc(NC(=O)c2ccc3c(O)c(S(=O)(=O)c4ccccc4)c(=O)[nH]c3c2)cc1,inactive,
CCn1c(CSCc2c(Cl)cccc2Cl)n[nH]c1=S,11.2 µM (active),
CCC(=O)c1ccc(N2CCN(C(=O)c3cc([N+](=O)[O-])ccc3F)CC2)c(F)c1,12.6 µM (active),
Nc1c(-c2cccc(Cl)c2)cnn1-c1cccc([N+](=O)[O-])c1,10 µM (active),
